# Results taken from publication PMC10668032, “Altered binding affinity of SIX1-Q177R correlates with enhanced WNT5A and WNT pathway effector expression in Wilms tumor”.
# Over roughly 33,000 sequences, “e-score” has its median near -0.05; the highest 2% begin near 0.38. The full list was thinned out, with the highest values kept by preference.
# Molecular target: T1, SIX1-Q177R homeodomain (human, UniProt Q15475 108-198, Q177R)
# T1 sequence: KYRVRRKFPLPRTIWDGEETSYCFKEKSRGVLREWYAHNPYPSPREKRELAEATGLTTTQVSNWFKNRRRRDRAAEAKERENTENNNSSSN
# Assay: universal protein binding microarray; Universal all-10-mer PBM (8x60K, AMADID 030236), 300 nM GST-tagged protein, Alexa Fluor 488 anti-GST; buffer, salt, pH and temperature not stated (as in Berger); high values mean tight binding
# Conditions: protein: ivt; tags: N-terminal GST; dsDNA, one strand shown
# How it was run: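 GST-tagged homeodomains were made by in vitro transcription/translation and quantified by anti-GST western blot against a recombinant GST standard curve. They were applied in duplicate at 300 nM final concentration to universal 'all 10-mer' protein binding microarrays (8×60K format). Binding was quantified as 8-mer E-scores with the Universal PBM Analysis Suite.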
row,Sequence,binding signal
1,CTTGACCC,0.201 ± 0.00951 E-score
2,CACGGAGC,0.163 ± 0.00672 E-score
3,GGGTGCGA,0.181 ± 0.00744 E-score
4,AGGGTGGG,0.176 ± 0.00829 E-score
5,CTACAACA,0.161 ± 0.0103 E-score
6,CTGGTACA,0.21 ± 0.0391 E-score
7,GGGTTGTA,0.169 ± 0.0161 E-score
8,GCACCCGA,0.235 ± 0.00309 E-score
9,CTAGACAC,0.393 ± 0.0124 E-score
10,CACGTATA,0.2103 ± 0.000226 E-score
11,ACACATAG,0.155 ± 0.0872 E-score
12,CCACCCTA,0.174 ± 0.00684 E-score
13,ACCTAGTG,0.232 ± 0.0203 E-score
14,GCGTGACA,0.254 ± 0.0158 E-score
15,CACGTGCG,0.171 ± 0.0176 E-score
16,AGGTATCG,0.33 ± 0.00862 E-score
17,AGGCACCA,0.178 ± 0.0251 E-score
18,CGTAACCC,0.225 ± 0.019 E-score
19,ATGTTACA,0.177 ± 0.00778 E-score
20,ACGGGTAT,0.277 ± 0.00631 E-score
21,AGTCGGTG,0.297 ± 0.0328 E-score
22,CTCTTACA,0.183 ± 0.018 E-score

row,Sequence,binding signal
1,ATGACGCC,0.172 ± 0.00576 E-score
2,TAGTAGCA,0.159 ± 0.00204 E-score
3,ACACTTCG,0.327 ± 0.0333 E-score
4,CGGAGTAC,0.229 ± 0.00578 E-score
5,GGATCCCA,0.235 ± 0.0247 E-score
6,AACAGGTG,0.327 ± 0.0196 E-score
7,GGTTTACA,0.16 ± 0.0137 E-score
8,CACGTCCC,0.165 ± 0.0267 E-score
9,GTACACCA,0.4849 ± 0.00112 E-score
10,TCCCCTAA,0.172 ± 0.0106 E-score
11,CGTACACC,0.483 ± 0.00107 E-score
12,AGCACCCT,0.172 ± 0.0259 E-score
13,GTCAACAC,0.38 ± 0.00874 E-score
14,CCCGGTGC,0.154 ± 0.0105 E-score
15,CACTAAAC,0.195 ± 0.0243 E-score
16,ACGGACAC,0.41 ± 0.0174 E-score
17,ATCGTGTC,0.413 ± 0.0104 E-score
18,CCCGACCA,0.204 ± 0.0179 E-score
19,AAGCACCA,0.24 ± 0.00412 E-score
20,CCCTGACG,0.152 ± 0.00643 E-score
21,ATACACGG,0.401 ± 0.0111 E-score
22,CCCTAGTA,0.18 ± 0.00712 E-score

row,Sequence,binding signal
1,CACCCCCC,0.341 ± 0.0318 E-score
2,GGCAACAC,0.4138 ± 0.00188 E-score
3,CATGACCC,0.218 ± 0.0214 E-score
4,ACGGTGTG,0.367 ± 0.0153 E-score
5,CACACACA,0.184 ± 0.063 E-score
6,GCACACAC,0.275 ± 0.0355 E-score
7,AAGTGTTC,0.285 ± 0.0294 E-score
8,GTATCATA,0.29 ± 0.00996 E-score
9,CACGCGGG,0.241 ± 0.00761 E-score
10,CACTACGG,0.188 ± 0.0252 E-score
11,AAAGGGGT,0.162 ± 0.0302 E-score
12,GGAACACA,0.189 ± 0.0298 E-score
13,GCACTATA,0.191 ± 0.0272 E-score
14,ACACTGGT,0.4256 ± 0.00135 E-score
15,CACCGTCA,0.209 ± 0.0101 E-score
16,ATACCCGA,0.241 ± 0.0123 E-score
17,ACACCGTA,0.4704 ± 0.00388 E-score
18,CACTGCAC,0.223 ± 0.0117 E-score
19,TGTACACA,0.353 ± 0.00919 E-score
20,CCCCCACA,0.262 ± 0.0205 E-score
21,ACCCCTAT,0.172 ± 0.00706 E-score
22,ATACCGCA,0.179 ± 0.00528 E-score

row,Sequence,binding signal
1,GTATTCTA,0.1741 ± 0.00132 E-score
2,ACGTGTTA,0.352 ± 0.0237 E-score
3,CCAGGATA,0.2169 ± 0.00146 E-score
4,GACACCTC,0.4825 ± 0.00161 E-score
5,ACCCGCGT,0.229 ± 0.0104 E-score
6,AGTTTATC,0.208 ± 0.0174 E-score
7,ACACGAGG,0.3796 ± 0.00182 E-score
8,ACCCCTCT,0.304 ± 0.0038 E-score
9,AAACCACA,0.2156 ± 0.00176 E-score
10,ACTTGCAC,0.175 ± 0.00796 E-score
11,GGTGTCTA,0.468 ± 0.0105 E-score
12,CACTACAA,0.236 ± 0.0147 E-score
13,ACGGTGCA,0.2931 ± 0.00041 E-score
14,CGCGTGTA,0.43 ± 0.00692 E-score
15,CGTGTAAG,0.428 ± 0.0306 E-score
16,CACTACGC,0.166 ± 0.0306 E-score
17,AGAAGGGG,0.223 ± 0.00875 E-score
18,GTTGGGGA,0.218 ± 0.00618 E-score
19,ACCCCGAC,0.265 ± 0.018 E-score
20,GGACACCA,0.4831 ± 0.00245 E-score
21,GTGTTGTA,0.389 ± 0.00682 E-score
